Results taken from PubChem BioAssay (Tox21).
Inconclusive results are not listed. Unmarked numbers belong to inactive results. Calls follow the shape of the dose curve; as a rule, active = well fitted cell-killing curve with a large enough effect in the repeat runs; inconclusive = weak or mixed curves, or effect the other way; inactive = flat fitted curve, though single readings scatter.

Experiment: qHTS RealTime-Glo MT Cell Viability Assay in HEK293 cells - 40 hour (AID 1224874); also: nearly all actives have a fitted effect of over 50% in size
Conditions: RealTime-Glo luminescence, active compounds read low
Source text: U.S. Tox21 Program National Center for Advancing Translational Sciences [NCATS] NIH Chemical Genomics Center [NCGC] U.S. Environmental Protection Agency [EPA] National Institutes of Environmental Health Sciences [NIEHS] National Toxicology Program [NTP] U.S. Food and Drug Administration [FDA] Tox21 Assay Overview: Measure of cell viability is critical in the cell-base assay. Analysis of cell viability is necessary for the characterization of cell responses to cytotoxic drugs and environmental stress. A RealTime-Glo MT Cell Viability Assay to monitor cell viability in real time of continues cell culture during 40 hours of compound treatment was used to screen Tox21 10K library compounds in Hek293 cells. The RealTime-Glo MT Cell Viability Assay is a nonlytic, homogeneous, bioluminescent method to measure cell viability in real time using a simple, plate-based method. The assay involves adding NanoLuc luciferase and a cell-permeant prosubstrate to cells in culture. Viable cells reduce the proprietary prosubstrate to generate a substrate for NanoLuc luciferase. This substrate diffuses from cells into the surrounding culture medium, where it is rapidly used by the NanoLuc Enzyme to produce a luminescent signal. The signal correlates with the number of viable cells, making the assay well suited for cytotoxicity studies.
Tox21 Assay Protocol Summary: The mixture of Hek293 cell suspension and reagents were dispensed at 600cells/6 ul/well in 1536-well tissue culture treated black solid bottom plates using a Multidrop dispenser. After the assay plates were incubated at a 37 C/5% CO2 incubator for 5 hours, 23 nL of compounds dissolved in DMSO, positive and negative controls was transferred to the assay plate by a pintool work station. The plates were incubated at 37 C for 40 hours. The luminescence intensity were measured at 0h, 8h, 16h, 24h, 32h and 40h time points using ViewLux plate reader during compound treatment.
% is scaled to controls: 0 for no effect and ±100 for the full control effect.

Compound | max response [%]
C=CC(=O)OCC[N+](C)(C)C | 10.3
COC(=O)/C=C(\C)CCC=C(C)C | 9.52
CC(C)(C)NCC(O)COc1cccc2c1CCC(=O)N2 (stereo not given) | 5.27
C=CCON/C(CCC)=C1\C(=O)CC(C)(C)C(C(=O)OC)=C1O | 3.04
CCCCN(CCCC)CCCCCCN(CCCC)CCCC | -10.4
CN(C)c1cc(NC(=O)CNC(C)(C)C)c(O)c2c1C[C@H]1C[C@H]3[C@H](N(C)C)C(=O)C(C(N)=O)=C(O)[C@@]3(O)C(=O)C1=C2O | 2.22
C=CCN(CC=C)CC=C | 12.2
CCOC(=O)CC | 19
O=C(O)P(=O)(O)O | 10.7
CCCOc1ccc(C(=O)OCCN(CC)CC)cc1N | 0.981
CCCCCCCCCCCCCCBr | -1.85
CC1(C)CC(N)CC(C)(C)N1 | 16.7
O=C1CCCc2c(O)cccc21 | 3.41
CCCCCCC(O)CO (stereo not given) | 1.68
O=C(O)Cc1c(Cl)ccc(Cl)c1Cl | 2.56
c1cc2ccc3ccc4ccc5cccc6c(c1)c2c3c4c56 | 1.82
CCOC(=O)CN1CCCC1=O | 0.653
Nc1cc(S(=O)(=O)O)ccc1O | 14.9
O=C(CCBr)N1CCN(C(=O)CCBr)CC1 | 1.87
C[C@@H]1CCC[C@H](C)N1CCCC(O)(c1ccccc1)c1ccccn1 (stereo not given in full) | 4.53

Compound | max response [%]
CC(=O)SCC(CC(=O)c1ccc(C)cc1)C(=O)O (stereo not given) | -0.0795
CCCCCCCCCCCCCCCC(=O)OC | -0.62
BrCCOc1ccccc1 | -4.49
Cc1cc(=O)oc2cc(O[C@@H]3SC[C@@H](O)[C@H](O)[C@H]3O)ccc12 | -5.1
C=CCCCCCCCCCCCCCC | 0.625
O=S(=O)(O)c1cc(I)c(O)c2ncccc12 | 5.82
CC(O)CCCCn1c(=O)c2c(ncn2C)n(C)c1=O (stereo not given) | 0.953
COc1cc(S(N)(=O)=O)cc(C(=O)O)c1OC | 0.543
C=COCCCCO | -1.03
CC(=O)Oc1ccc(C(C)=O)cc1 | -8
COc1cc(NS(=O)(=O)c2ccc(N)cc2)ncn1 | 7.65
C=CC(=O)OCCOCCOCC | 21.6
CSC(=O)c1cccc2nnsc12 | -1.81
CCCCCCCCS(=O)(=O)O | -0.584
CC(C)C(C)C | 5.69
O=C[C@@H](O)[C@H](O)[C@H](O)CO | -1.95
O=C(O)/C=C(\CC(=O)O)C(=O)O | 4.26
CCNC(=O)C(C)OC(=O)Nc1ccccc1 (stereo not given) | -1.79
Cc1nc2ccc(Cl)cc2[nH]1 | 7.55
CCc1ncc(C)[nH]1 | 1.1
